49 molecules from PubChem BioAssay AID932 (The Scripps Research Institute Molecular Screening Center, 2007) can be followed below.

About 5,100 (2.5%) of roughly 200,000 compounds were called active. Only a selection was taken, and actives are over-represented in it overall. Unmarked numbers belong to inactive results.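 How the source made its calls: active means activation above the screen-wide mean activation plus 3 SD (cut at about 130% in these data); inactive means the rest.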

This assay is described as follows: potentiators of IFN-gamma driven STAT1 reporter – cell-based, HTS, luciferase reporter, primary screen (AID 932).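 Further: raw ratio to IFN-gamma control signal so 100% means no change and 0% no light.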 The settings on record: NIH 3T3 STAT1-luciferase reporter, luminescence, at 5.5 µM, stronger effect = higher value, 100% = IFN-gamma alone, no compound. A general note: In a reporter assay the amount or activity of a reporter protein is the signal.
As to `COc1cc(SC)ccc1C(=O)Nc1nc(C)cs1`, the activation (% of control) is 12.9%. For the molecule `N#CCSc1nc2ccc(N3CCOCC3)cc2c(=O)n1CCc1ccccc1`, the activation (% of control) is 102%. For `O=C(Nc1ccc2c(c1)OCCO2)c1ccc(Cl)c(S(=O)(=O)N2CCCCC2)c1`, the activation (% of control) is 96.8%. With `Cc1ccccc1N(C(=O)Cc1cccs1)C(C(=O)NC1CCCCC1)c1cn(C)nc1C` (centres undefined), the activation (% of control) was 96.2%. For `O=C(O)c1ccn(COc2ccc(Br)cc2)n1`, the activation (% of control) is 101%. With `O=C(N/N=C/c1ccc2c(c1)OCO2)c1ccc(Cn2cc([N+](=O)[O-])cn2)o1`, the activation (% of control) was 109%.

With `CC(C)C(NC(=O)c1ccc(Cl)cc1)C(=O)O` (centres undefined), the activation (% of control) was 110%. In the case of `CCOC(=O)/C(C#N)=C/c1ccc(N2CCCCC2)cc1` it was 155% (active). Consider `Cc1ccc(C)c2[nH]c(=O)c(CCNC(=O)c3cccs3)cc12`, for which the activation (% of control) was 102%.

Take `N#Cc1ccc(OCc2nnc(-c3ccc([N+](=O)[O-])cc3)o2)cc1`: the activation (% of control) was 99.1%. The same measure for `COc1cccc(CNC(=O)CCC2CCCN(C(=O)c3ccoc3C)C2)c1` (centres undefined): 105%.

In the case of `Nc1nc(SCC(=O)NCCN2CCOCC2)nc2sc3c(c12)CCC3`, the activation (% of control) was 99.3%. The same measure for `O=C(/C=C/c1ccc(N2CCOCC2)cc1)c1ccccc1`: 129% (active). The same measure for `c1ccc2c(c1)CSc1sccc1C2=C1CCNCC1`: 98.4%; for `O=C(Nc1ccc2nc3n(c(=O)c2c1)CCCCC3)c1ccccc1Cl`: 101%. The same measure for `COc1ccc(N=Cc2c(O)[nH]c3ccccc23)cc1OC`: 145% (active); for `N/C(=N\OC(=O)/C=C/c1ccccc1)c1ccc(Br)cc1`: 98.9%.

For the molecule `Cc1cc(C(=O)NNC(=S)Nc2ccccc2C)cs1`, the activation (% of control) is 130% (active). In the case of `O=C(O)Cc1sc(-c2ccccc2)nc1-c1cccs1` it was 108%.

Take `CC1CCCCC1NC(=O)CN1CCC(O)(c2ccc3c(c2)OCO3)CC1` (centres undefined): the activation (% of control) was 102%. In the case of `O=C(Nc1ccc2c(c1)CCC2)c1ccc(Br)s1`, the activation (% of control) is 165% (active). As to `COc1ccc(NC(=S)Nc2ccccc2Cl)cn1`, the activation (% of control) was 88.6%. In the case of `Cc1nnnn1/C(=C\c1ccccc1)C(=O)OCC(=O)N1CC2(C)CC1CC(C)(C)C2` (centres undefined) it was 99.2%; in that of `COc1ccc(-c2noc(COc3ccc(Cl)c(C)c3)n2)cc1`, 93.9%. The same measure for `COc1ccc(-c2nn3c(-c4ccccc4)nnc3s2)cc1OC`: 114%; for `COc1cccc(C(=O)Nc2cccnc2)c1OC`: 96.6%. The same measure for `COc1cc(NC(=O)c2ccc3c(c2)OCO3)ccc1NC(=O)c1cccs1`: 101%; for `CN(C(=O)CSc1nnnn1-c1ccccc1)C1CCCCC1`: 103%. For the molecule `Cc1cccc(N=C2NN=C(c3c[nH]c4ccccc34)CS2)c1`, the activation (% of control) is 106%. In the case of `O=C(CSc1ccccc1)Nc1ccc(NC(=O)c2ccco2)cc1` it was 109%; in that of `COc1cccc(NCCC(=O)c2cccc([N+](=O)[O-])c2)c1`, 116%. In the case of `Cc1ccc(NC(=O)CSc2nnc(COc3ccccc3C)o2)cc1` it was 103%; in that of `CCNc1nc(NC(C)C)nc(N2CC(=O)N(CC(=O)OCC)C2=N)n1`, 93.2%.

With `Cc1nc2cc(NC(=O)NCc3ccccc3)ccc2o1`, the activation (% of control) is 111%. The same measure for `COc1ccc(-c2cn(-c3ccc(OC)cc3)c(=S)[nH]2)cc1`: 110%; for `c1ccc(CSc2nnc(-c3ccco3)n2Cc2ccccc2)cc1`: 144% (active). The same measure for `CCN(CCn1cccn1)Cc1cn[nH]c1-c1ccc(OC)cc1F`: 89%. On to `C=CCNC(=O)/C=C/c1ccc(C(C)C)cc1`, for which the activation (% of control) is 120%.

As to `COC(=O)N/N=C/c1ccc(/C=N/NC(=O)OC)cc1`, the activation (% of control) is 103%. The same measure for `C(=N\Nc1ccc2ccccc2n1)/c1ccc2c(c1)OCO2`: 35.8%; for `N/C(=N\OC(=O)c1ccc2c(c1)OCO2)c1ccc(Br)cc1`: 144% (active); for `COc1ccc(-c2cc(C(=O)NC(Cc3c[nH]c4ccccc34)C(=O)O)c(C)o2)cc1OC` (centres undefined): 93.3%.

As for `Cc1c(C(=O)Nc2ccccc2)sc2nc3n(c(=O)c12)CCCCC3`, the activation (% of control) is 130% (active). The same measure for `O=C(Nc1cccc(Cl)c1N1CCOCC1)c1ccc2c(c1)OCCO2`: 92.9%; for `COC(=O)c1ccc(CN2CCN(CCCc3ccccc3)C(CCO)C2)cc1` (centres undefined): 96.7%; for `Cc1cc(C(=O)NCCCc2ccccc2)no1`: 110%. In the case of `COc1ccc(CC(=O)NCc2nnc(SCC(=O)Nc3nccs3)n2C)cc1` it was 91.2%; in that of `Cc1ccc(NC(=O)c2csc3c2CCCC3)cc1`, 176% (active). The same measure for `O=C(CCS(=O)(=O)c1cccc2nsnc12)N1CCN(c2ccccc2F)CC1`: 106%.
